PLK1 PBD inh: PLK1 (human) polo-box domain binding inhibition. P53350. Plk1 PBD binding of FITC phosphopeptide, fluorescence polarization. Potency, µM, for the others: max response, negative = inhibition, hits mostly inhibitors. actives 2.8% (n = 360,000). AID 720504; further: series mostly up to about 57 µM; nearly all actives have a fitted effect of over 65% in size
VDR inhibitor: inhibitors of human vitamin D receptor. VDR-SRC2-3 peptide fluorescence polarization, 2 h. Potency, µM, for the others: max response, negative = inhibition, hits mostly inhibitors. actives 0.93% (n = 400,000)
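Fluorescence polarization assay measuring small-molecule disruption of VDR binding to the coregulator peptide SRC2-3. Compounds were pin-transferred (23 nl) into the reagent mix and incubated 2 h at room temperature before reading.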
12-LOX inh: blocks human arachidonate 12S-lipoxygenase. actives 1.1% (n = 580,000). Potency, µM (series often up to 108 µM), without a hit: at the top dose activity change, negative = inhibition, usual class: inhibitors. purified 12hLO, xylenol orange hydroperoxide absorbance. P18054
Target sequence (P18054 whole entry, looked up): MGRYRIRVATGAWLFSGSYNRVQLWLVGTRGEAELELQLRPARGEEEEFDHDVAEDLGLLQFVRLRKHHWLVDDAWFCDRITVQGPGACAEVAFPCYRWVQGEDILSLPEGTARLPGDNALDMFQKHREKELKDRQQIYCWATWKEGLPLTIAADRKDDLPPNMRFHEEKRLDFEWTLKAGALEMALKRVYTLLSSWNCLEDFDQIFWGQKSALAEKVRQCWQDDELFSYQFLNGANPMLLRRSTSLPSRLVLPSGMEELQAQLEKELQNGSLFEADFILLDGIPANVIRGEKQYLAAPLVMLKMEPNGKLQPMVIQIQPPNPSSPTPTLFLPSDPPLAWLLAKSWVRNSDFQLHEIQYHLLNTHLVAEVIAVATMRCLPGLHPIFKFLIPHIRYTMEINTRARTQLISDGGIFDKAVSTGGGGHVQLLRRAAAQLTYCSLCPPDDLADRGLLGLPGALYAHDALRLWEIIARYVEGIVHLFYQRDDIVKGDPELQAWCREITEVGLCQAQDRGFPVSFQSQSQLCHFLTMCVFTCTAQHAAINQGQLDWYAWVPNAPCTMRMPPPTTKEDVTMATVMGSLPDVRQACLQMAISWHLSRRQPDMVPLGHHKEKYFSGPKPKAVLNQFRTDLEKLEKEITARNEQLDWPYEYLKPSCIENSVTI
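Purified human 12hLO (150 nM final) in 25 mM Hepes, 0.01% Triton X-100, pH 7.0 was preincubated 15 min at room temperature with compound. Then 40 uM arachidonic acid was added, 30 min. Hydroperoxide was read by Fe-XO absorbance ratio 573/405 nm.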
GCN5L2 inh: GCN5L2 (KAT2A) acetyltransferase inhibition. AID 504327. Q92830. Potency, µM (series often up to 58.9 µM), for the others: at the highest dose activity change, negative = inhibition, most hits filed as inhibitors. GCN5L2 HAT assay, ThioGlo1 CoA-SH fluorescence. actives 0.21% (n = 390,000)
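ThioGlo1-coupled HAT assay: 20nM GCN5L2, 70uM acetyl-CoA, 75uM H3(1-25) peptide, pH 7.5. Fluorescence read at 340/540nm at start and after 20 min at room temperature.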
* = called active by the depositor; ? = inconclusive; / = not tested or not shown; [ ] = remark or other dose. In the library only some 3% were active in any assay of this set; here they are far more common. The call rests on the fitted dose curve; in most records, active means well fitted curve in the direction sought with a large enough effect; inconclusive means small, poorly fitted or top-dose-only effect, or another doubt; inactive means no such curve, though single readings can be large; an effect the other way counts as inactive or inconclusive. On the % scale 0 is the no-effect control and ±100 the full control effect; potency means the concentration at half of the fitted maximal effect.

SMILES	PLK1 PBD inh	VDR inhibitor	12-LOX inh	GCN5L2 inh
O=C(O)CCN1C(=O)/C(=C\c2cccc(Oc3ccccc3)c2)SC1=S	16.8µM*	35.5µM*	?	-8.1%
CC(C)C(Cl)=NOC(=O)Nc1ccc(S(N)(=O)=O)cc1	8.44µM*	?	1.5%	/
CCOc1ccccc1NC(=O)C(Sc1ccccc1)c1ccccc1 (stereo not given)	21.2µM*	-19.5%	22.8%	-9.7%
COc1ccccc1NS(=O)(=O)c1cc(NC(=O)c2sccc2C)ccc1N1CCOCC1	-15.3%	-11.7%	0.0%	-11.0%
Cc1ccccc1-n1c(SCC(=O)Nc2ccc(Cl)cc2Cl)nc(O)cc1=O	/	-7.2%	6.31µM*	-5.5%
Clc1ccccc1-c1nc(NC2CCNCC2)c2ccccc2n1	/	39.8µM*	?	28.2µM*
CN(C)c1ccc(CN2CCC3(CC2)CC(=O)Nc2ccccc2O3)cc1	/	/	5.0%[6.33 µM]	/
OCC(CO)(CO)N=Cc1c(O)ccc2ccccc12	4.23µM*	-19.3%	-29.3%	-5.3%
Cc1cc(C(=O)OCC(=O)Nc2ccc(F)c(F)c2F)c(C)o1	?	79.4µM*	14.5%	-5.3%
O=C(Nc1cccc(CN2CCOC2=O)c1)N1CCCCCCC1	/	/	11.5%	/
COc1cc2c(c3oc(-c4ccccc4)cc(=O)c13)C=CC(C)(C)O2	-4.9%	-21.3%	?	-3.5%
O=S(=O)(c1cccc2nsnc12)N1CCN(c2ccccc2F)CC1	23.8µM*	0.7%	-13.8%	-10.6%
O=C(Cc1c[nH]c2ccccc12)N1CCN(S(=O)(=O)c2cc(F)ccc2F)CC1	/	/	90.6%	/
Cn1cnc2cc(NC(=O)c3ccco3)ccc21	-4.3%	2.6%	-6.2%	0.6%
COc1ccc(OC)c(C(O)Cn2ccn3nc(-c4ccc(C(C)C)cc4)cc3c2=O)c1 (stereo not given)	/	/	15.2%	/
CCc1c(C(=O)NCCC23CC4CC(CC(C4)C2)C3)csc1C	/	/	6.9%	/
CCN(CC(=O)Nc1ccc(NC(C)=O)cc1)C(=O)c1cc2ccccc2oc1=O	-1.3%	8.7%	-50.0%	-0.8%
O=C(/C=C/c1ccsc1)c1ccc(O)cc1	/	/	50.1µM*	/
CC(=O)c1ccc(NC(=O)CN2C(=O)NC3(CCC(C)CC3)C2=O)cc1 (stereo not given)	/	/	-5.3%	/
O=C(O)c1cc(NC(=S)NC(=O)C(c2ccccc2)c2ccccc2)ccc1Cl	67µM*	-0.6%	0.0%	2.8%
Cc1c(NC(=O)C23CC4CC(CC(C)(C4)C2)C3)c(=O)n(-c2ccccc2)n1C	-1.1%	10.5%	4.9%	20µM*
c1coc(CNCc2ccc3cc[nH]c3c2)c1	/	/	-23.5%	/
COc1cccc(OC)c1C(=O)NCCc1ccccc1	-2.6%	-5.5%	-42.0%	/
COc1c(OC(C)=O)c(=O)n2c3ccccc3c3ccnc1c32	23.8µM*	-7.0%	11.2%	-2.0%
CSc1nnc2c3ccccc3n(CCc3ccccc3)c2n1	-11.4%	-6.5%	-11.7%	-6.3%
SMILES	PLK1 PBD inh	VDR inhibitor	12-LOX inh	GCN5L2 inh
COC(=O)CSc1nc2c(c(-c3ccco3)c1C#N)CCCC2	26.7µM*	-11.8%	/	?
CCOc1ccc2c(c1)cc(C(=O)Nc1ccc(OC)cc1)n2C	/	/	1.9%	/
O=C(Cc1ccc(Cl)cc1)NCc1ccccc1Cl	-5.4%	7.4%	-0.3%	-7.9%
Nc1nc(=S)c2[nH]c(=S)[nH]c2[nH]1	?	-23.1%	7.94µM*	/
COc1ccc(-c2cc(C(=O)OC(C)C)c3ccccc3n2)cc1	/	/	-13.9%	/
CCOc1ccc(OCCSc2nc(C)cc(=O)[nH]2)cc1	3.36µM*	-25.2%	7.3%	-8.4%
O=C(CCc1nc2ccccc2s1)NC1CCOC1=O (stereo not given)	23.8µM*	-16.1%	-7.1%	-5.0%
CC(=O)N1CCc2cc(S(=O)(=O)CCC(=O)Nc3ccccc3F)ccc21	23.8µM*	-7.4%	-11.7%	-1.4%
COc1ccc(/C=C/c2cc(C(F)(F)F)[nH]c(=O)n2)cc1OC	-13.7%	?	8.91µM*	-6.8%
N#C/C(=C\c1cccs1)C(=O)NCc1ccccc1	3.36µM*	44.7µM*	-10.8%	-6.2%
O=C(c1ccc(Cl)nc1)c1cccs1	3.9%	?	/	-18.1%
Cc1nn(-c2ccccn2)c2c1C(=O)C(Br)CC2 (stereo not given)	2.99µM*	17.8µM*	/	-7.4%
N#CC1=C(c2ccc(-c3ccccc3)cc2)COC1=O	?	52.7%	50.1µM*	-13.3%
COc1ccc(C(=O)NC(=S)Nc2ccc(N3CCOCC3)cc2)cc1Cl	-0.7%	7.9%	15.8µM*	-9.5%
CC(=O)N1C(=O)C2(C(C#N)=C(N)Oc3n[nH]c(-c4ccccn4)c32)c2ccccc21 (stereo not given)	23.8µM*	-14.9%	?	-9.2%
Cc1cc(SCC(=O)O)nc2ccccc12	-4.9%	2.2%	8.8%	-0.4%
CCC12CCCN3CCc4c(n(c5ccccc45)C(O)(C(=O)OC)C1)C32 (stereo not given)	-16.4%	?	25.6%	-0.5%
CCOc1ccc(C(=S)N2CCCC2)cc1OC	-7.4%	8.2%	5.2%	-1.1%
Cc1ccc(C(=O)NCC(=O)OCC(=O)NCCc2ccccc2)s1	26.7µM*	-17.8%	-15.3%	-3.7%
CCCOc1ccc(N/C=C/C(=O)c2ccc(OC)c(OC)c2)cc1	21.2µM*	?	8.9%	-14.4%
Cc1ccccc1OCC(=O)NN1Cc2ccccc2C1=N	26.7µM*	-11.0%	0.0%	0.0%
Cc1cc(C)cc(NC(=O)c2ccc3ccccc3n2)c1	/	/	-21.1%	/
Oc1ccc2ccccc2c1C=NC12CN3CCN(CN(C3)C1)C2	5.32µM*	?	7.8%	-4.2%
Cc1ccc(SCCNC(=S)Nc2ccc(F)cc2)cc1	/	/	50.1µM*	/
CCn1c(=O)cc(OCC(=O)N2CCN(c3ccccc3OC)CC2)c2ccccc21	/	1.1%	-11.7%	-1.7%
SMILES	PLK1 PBD inh	VDR inhibitor	12-LOX inh	GCN5L2 inh
Cc1c(Cl)cccc1NC(=S)NCCc1ccc(Cl)cc1	-16.7%	23.5%	25.1µM*	-0.8%
CC1(C)CC(=O)C(C=NCCN2CCN(C3CC(=O)N(c4ccc(Br)cc4)C3=O)CC2)=C(O)C1 (stereo not given)	26.7µM*	-3.3%	-0.2%	-6.2%
Cc1ccc(Cc2c(-c3ccc(Cl)cc3)nc3ccc(Br)cn23)cc1	-1.0%	/	?	/
Cc1c(C(=O)Nc2nnc(C(C)C)s2)nnn1-c1ccccc1	/	/	-12.8%	/
O=C(N/N=C\c1ccc(Cl)s1)c1ccc(Cn2cccn2)o1	26.7µM*	70.8µM*	-11.0%	-5.0%
COc1ccc(-c2oc3ccccc3c(=O)c2OCC(=O)O)cc1	11.9µM*	-21.5%	?	-16.8%
O=C(COC(=O)c1ccc(Br)c([N+](=O)[O-])c1)c1ccc(Br)cc1	/	/	-47.1%	/
O=C(Cn1nnc2c(cnn2-c2ccc(F)cc2)c1=O)Nc1ccccc1C(F)(F)F	-3.1%	-20.7%	-12.1%	12.6µM*
[O-]/[N+](=C\c1ccco1)c1ccc(Cl)cc1	?	35.5µM*	37.4%	-9.7%
CCc1cc(=O)n(CC(=O)Nc2ccc(F)cc2)c(-c2ccccc2)n1	/	/	-27.1%	/
COc1cc(/C=N/NC(=S)Nc2cccc(S(=O)(=O)N(C)C)c2)cc(OC)c1O	2.0%	-2.6%	-30.9%	33.0%
COc1ccc2cnn(CC(=O)NC3CCCc4c3[nH]c3ccccc43)c(=O)c2c1OC (stereo not given)	/	/	39.8µM*	/

Screening data deposited in PubChem BioAssay by National Center for Advancing Translational Sciences (NCATS).
